# ALDH1A1 block = inhibitors of human aldehyde dehydrogenase 1A1; P00352; Purified ALDH1A1, NADH fluorescence, propionaldehyde substrate; Potency, µM (top dose mostly 75.3 µM), for inactives: at the top dose activity, negative = inhibition, hits mostly inhibitors; 220,000 compounds, 7.3% hits;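 also: potency is read from the fitted curve at half-maximal effect; plate controls were no enzyme wells and a reference inhibitor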
# ALOX12 inhib = blocks human 12-lipoxygenase activity; purified 12-hLO, xylenol orange hydroperoxide absorbance; 150,000 compounds, 0.12% hits; P18054; AID 1452; Potency, µM (highest dose often 57.1 µM), for inactives: at the top dose activity change, negative = inhibition, actives largely listed as inhibitors; active = well fitted inhibition curve with a large enough effect; inconclusive = small, poorly fitted or top-dose-only effect; also: potency is read from the fitted curve at half-maximal effect; nearly all actives have a fitted effect of over 55% in size
# Target sequence (P18054 whole entry, looked up): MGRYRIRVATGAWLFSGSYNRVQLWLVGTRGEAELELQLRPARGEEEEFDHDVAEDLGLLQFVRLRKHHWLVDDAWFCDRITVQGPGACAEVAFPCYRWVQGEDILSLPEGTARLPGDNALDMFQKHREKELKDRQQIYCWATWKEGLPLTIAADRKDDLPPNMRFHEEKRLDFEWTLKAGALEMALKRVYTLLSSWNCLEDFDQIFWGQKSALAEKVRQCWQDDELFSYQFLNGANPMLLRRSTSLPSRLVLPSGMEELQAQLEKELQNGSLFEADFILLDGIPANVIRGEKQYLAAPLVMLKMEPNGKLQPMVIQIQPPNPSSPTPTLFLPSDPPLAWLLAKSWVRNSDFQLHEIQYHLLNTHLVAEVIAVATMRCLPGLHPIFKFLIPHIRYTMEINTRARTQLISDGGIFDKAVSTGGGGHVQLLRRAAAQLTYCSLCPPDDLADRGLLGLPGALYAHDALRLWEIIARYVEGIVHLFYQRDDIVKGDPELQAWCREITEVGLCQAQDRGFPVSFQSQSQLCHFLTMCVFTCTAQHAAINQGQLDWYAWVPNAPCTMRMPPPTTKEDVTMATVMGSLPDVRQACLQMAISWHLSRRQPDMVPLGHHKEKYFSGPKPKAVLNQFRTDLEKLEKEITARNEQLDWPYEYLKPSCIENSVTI
#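 Hydroperoxide formation by human 12-lipoxygenase from 40 uM arachidonic acid was followed colorimetrically via ferric-xylenol orange complex, using the 573/405 nm absorbance ratio. Enzyme concentration was 150 nM, with 30 min reaction at room temperature.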
# Lamin A splicing = modulators of lamin A splicing; HeLa LMNA splicing GFP/RFP minigene ratio, 48 h; 200,000 compounds, 0.01% hits; Potency, µM (series often up to 46.1 µM), for the others: top-dose ratio change, negative = inhibition, most hits filed as inhibitors; active = well fitted inhibition curve with a large enough effect in the signal ratio, with a control signal flat, not every such curve was filed as active; inconclusive = small, poorly fitted or top-dose-only effect, or effect the other way, or a change in a side signal; the % refers to the signal ratio; also: potency is read from the fitted curve at half-maximal effect
#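 S3 HeLa cells stably expressing lamin A-EGFP splicing minigene plus DsRed2, 600 cells/well, 48 h compound exposure at 37C. Laser-scanning cytometry; analysed as GFP (500-530 nm)/RFP (575-640 nm) total intensity ratio; 0.5% DMSO vehicle.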
# PNC assembly inh = perinucleolar compartment assembly inhibition; PC3M PTB-GFP, PNC prevalence imaging, 16 h; active compounds read low; activity change (PNC), negative = inhibition, % at 10 µM; 140,000 compounds, 3.1% hits; AID 2417;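 active = readout at or below -70, meaning at least 70% loss of cells showing the perinucleolar compartment, a nuclear body marking cancer cells; inconclusive = readout between -30 and a set limit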;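 also: plate controls were DMSO wells for no effect and camptothecin positive control wells for full effect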
#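 PC3M cells stably expressing PTB-GFP, 750–1000 cells/well, treated 16 h at 37 °C with compound (23 nl of library stock), in duplicate. After paraformaldehyde fixation and Hoechst stain, imaged at 20x; PNC prevalence scored by image analysis.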
# HPGD inh = blocks human HPGD enzyme activity. purified HPGD, NADH fluorescence kinetic, PGE2 substrate. Potency, µM, for inactives: at the highest dose activity change, negative = inhibition, hits mostly inhibitors. AID 894. 150,000 compounds, 4.3% hits. P15428; also: potency is read from the fitted curve at half-maximal effect
#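 NADH formation kinetics: reaction with 30 uM PGE2 and 1 mM NAD+ (final), 20 nM enzyme, Tris-HCl pH 8 with Tween 20, after 15 min compound preincubation at room temperature. Fluorescence change, last versus first of five reads.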
# An asterisk follows results filed as active; ? = inconclusive; . = not tested or not shown; [ ] = dose if it differs, or a comment. Rows were chosen to be rich in hits. Some 10% of all compounds tested hit in one or more screens of this group. Unless noted, calls follow the shape of the dose curve; as a rule, active = well fitted inhibition curve with a large enough effect (not every such curve was filed as active); inconclusive = small, poorly fitted or top-dose-only effect, or another doubt; inactive = no such curve, though single readings can be large or run the other way. Unless noted, % is scaled to controls: 0 for no effect and ±100 for the full control effect.
SMILES,ALDH1A1 block,ALOX12 inhib,Lamin A splicing,PNC assembly inh,HPGD inh
N=C1[C@@H](O)[C@]2(I)c3ccccc3N3C(=N)[C@H](O)[C@@H]4c5ccccc5N1[C@@H]4[C@@H]32,-4%[13.5 µM],-17%[11.4 µM],.,.,4µM*
Clc1ccc(-c2nn3c(C4COc5ccccc5O4)nnc3s2)cc1 (configuration not stated),7.9µM*,-13%,13%,2,13µM*
COc1ccc(OC)c(CC2C(=O)Nc3ccc(Br)cc32)c1 (configuration not stated),.,.,9%[46 µM],.,.
COc1cc(NC(=S)N2CCN(C)CC2)c(OC)cc1Cl,-1%,.,2%[46 µM],.,.
CCN(CC)c1ccc(NC(=S)NC(=O)c2ccco2)cc1,25µM*,.,?,.,.
CCOC(=O)CNc1c(-c2ccccc2)nc2ccc(Cl)cn12,?,3%,-1%,66,?
Cc1ccccc1C(=O)Nc1ccccc1-n1cccc1,4%,-3%,25%,?,-4%
Cc1c(Cl)cccc1NC(=S)/C(=C(\[O-])c1ccc(Cl)s1)[n+]1ccccc1,9%,2%,-21%,?,?
CC1CCC(C(=O)O)NC1c1cccc(N2CCOCC2)c1 (configuration not stated),-3%[13.5 µM],.,.,.,.
CC(=O)C(Cl)C(=O)Nc1ccccc1 (configuration not stated),1.3µM*,.,?,.,.
COc1ccnc(CSC(N)=Nc2cccc(C(F)(F)F)c2)c1,20µM*,-4%,?,18,-13%
Cc1c(NC(=O)c2cc3c(s2)-c2ccccc2OC3)cccc1[N+](=O)[O-],14µM*,1%,-18%,?,?
O=C(CCc1nc(-c2ccccc2)no1)NCC1CCCO1 (configuration not stated),?,-6%,18%,-6,25µM*
O=c1cc(CSc2nnc(-c3cccs3)n2Cc2ccccc2)nc2sc3ccccc3n12,7.9µM*,-11%,?,9,-6%
COC(=O)C1=C(C(=O)OC)[C@@H]2N(C)c3ccc(OC)cc3[C@@]23C[C@@H](C(=O)OC)N(S(=O)(=O)c2ccc(C(F)(F)F)cc2)C3=N1,9%[13.5 µM],-10%[11.4 µM],?,.,4%
CC(NC(=S)Nc1ccc([N+](=O)[O-])cc1)c1ccncc1 (configuration not stated),20µM*,.,?,.,.
S=C(c1ccc(N2CCCC2)cc1)N1CCCCC1,20µM*,-7%,-16%,12,14µM*
Cc1cc2c(cc1S(=O)(=O)Nc1cccc(C(F)(F)F)c1)OCCN2C,.,.,10%[46 µM],.,.
CCc1ccc(CNC(=O)c2cc(=O)[nH]c3ccc(S(=O)(=O)N4CCCCC4)cc23)cc1,.,.,-6%[46 µM],.,.
Oc1ccc(/C=N/NC(=S)NCC2CCCO2)cc1 (configuration not stated),-4%,0%,11%,-26,-7%
CCC(C)NC(=O)c1ccc(C2SCC(=O)N2Cc2ccccc2)cc1 (configuration not stated),?,.,6%[46 µM],.,.
Cc1ccc(C(C)NC(=O)C2CCCO2)cc1C (configuration not stated),-3%,2%,-10%,?,16µM*
CCC(=O)N1N=C(c2c(-c3ccccc3)c3cc(Cl)ccc3[nH]c2=O)CC1c1ccco1 (configuration not stated),?,-2%,-10%,-82*,.
CCOc1ccccc1NC(=O)C1CCN(S(=O)(=O)c2ccc3[nH]c(=O)oc3c2)CC1,.,.,-18%[46 µM],.,.
COc1ccccc1N1C(=N)S/C(=C\c2ccc(-c3ccccc3C(=O)O)o2)C1=O,?,-3%,-2%,-26,25µM*
SMILES,ALDH1A1 block,ALOX12 inhib,Lamin A splicing,PNC assembly inh,HPGD inh
O=C1[C@H]2[C@H]3[C@H](O)[C@H](O)C/C(=N/OC[C@@H](O)COCc4ccco4)[C@H]3CC[C@@H]2C(=O)N1C[C@@H]1CCCO1,2%[13.5 µM],.,.,.,.
CC1=C(C(=O)OC(C)C)C2(O)C(=O)c3ccccc3C2(O)N1 (configuration not stated),13µM*,1%,7%,?,-11%
CCSC1=C(C#N)C2(CCCCC2)C(C#N)=C(N)N1,10µM*,-6%,13%,30,-3%
COc1cc(NC(=O)N2CCSc3ccccc32)cc(OC)c1OC,.,.,2%[46 µM],.,.
CN1CCS/C1=C/C=C1/SC(=S)N(Cc2ccccc2)C1=O,1µM*,4%,-13%,76,-14%
O=C(CSc1n[nH]c(-c2ccccc2Cl)n1)N1CCN(c2ccc(F)cc2)CC1,.,.,-1%[46 µM],.,.
N#Cc1nc(-c2ccc(COc3ccc(Cl)cc3)o2)oc1N1CCCCC1,.,.,15%[46 µM],.,.
Cc1n[nH]c(=S)n1/N=C/c1ccc(OCc2ccc(Cl)cc2)cc1,0%,?,16%,17,7.9µM*
CCN1C(=O)c2cccc3c(S(=O)(=O)N(C(=O)c4cccnc4)c4ccc(OC)cc4)ccc1c23,?,3%,-15%,?,?
C=CCCOc1ccccc1C(N)=O,3%,.,.,.,.
COc1ccc(C(=O)NNC(=O)Cc2ccc([N+](=O)[O-])cc2)cc1,?,-3%,-10%,-2,-8%
Cn1c(C(=O)N2CCc3ccccc3C2)cc2oc3ccccc3c21,-8%,-9%,?,-119*,0.71µM*
N#CCCN(C(=S)NC(=O)c1ccco1)c1ccccc1F,7.9µM*,.,13%[46 µM],.,.
O=C(NCc1ccccc1)c1cccc(OCC(=O)N2CCN(C(=O)c3ccco3)CC2)c1,16µM*,-11%,7%,40,-4%
CN(C)CC(=O)c1ccc(-c2ccccc2)cc1,?,-15%,13%,3,-22%
CCOC(=O)c1cc(-c2ccc(/C=C3/C(=O)NC(=O)C(C#N)=C3C)o2)ccc1Cl,8.9µM*,-20%,-4%,-13,22µM*
CCCCOc1ccc(CSc2nnc(C)n2N)cc1[N+](=O)[O-],1%,.,.,.,.
CCCCC(=O)Nc1cccc(-c2nc3ccccc3s2)c1,.,.,1%[46 µM],.,.
CC[C@@H]1/C=C(\C)C[C@H](C)C[C@H](OC)[C@H]2O[C@@](O)(C(=O)C(=O)N3CCCC[C@H]3C(=O)O[C@H](/C(C)=C/[C@@H]3CC[C@@H](O)[C@H](OC)C3)[C@H](C)[C@@H](O)CC1=O)[C@H](C)C[C@@H]2OC,-1%,.,.,.,.
CCOc1ccccc1N1C(=O)CC(Nc2ccc(N3CCOCC3)cc2)C1=O (configuration not stated),7.9µM*,?,4%,12,-16%
C/C=C/Cn1c(SCCCc2ccccc2)nc2c1c(=O)[nH]c(=O)n2C,?,-10%,?,-119*,-14%
C[C@H]1Cc2c(-c3ccccc3)nc3c(c2CO1)CN(C(=O)C1CCCCC1)CC3,-1%[13.5 µM],3%[11.4 µM],?,.,-4%
COc1cc(C2C3=C(CC(C)(C)CC3=O)OC(N)=C2[N+](=O)[O-])ccc1O (configuration not stated),?,-4%,?,-3,.
O=C(/C=C/c1c(F)cccc1Cl)NCc1ccco1,?,2%,3%,?,10µM*
CC1N/C(=C\C(=O)c2ccccc2)N(O)C1(C)C (configuration not stated),-3%,-4%,0%,23,14µM*
Cc1ccc2nc(/C(C#N)=C/c3ccc(-c4cccc([N+](=O)[O-])c4)o3)[nH]c2c1,?,0%,?,?,25µM*
CCc1ccc(NCCC(=O)c2ccc(Cl)cc2)cc1,1.6µM*,2%,3%,-30,-7%

# Source: PubChem BioAssay (National Center for Advancing Translational Sciences (NCATS))
